The record followed here is PubChem BioAssay (NCI).

Where “and” joins values, the source holds several entries; their conditions need not be identical. Equal entries are not always repeated. This is part of a sample that, as a whole, favours compounds with a hit. Of some 83,000 tested, about 20% had one in any assay.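 The endpoint reported here, percent growth, reads 100 for growth as untreated, 0 for no net growth and -100 for all cells dead.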 Unmarked numbers belong to inactive results. Calls of active or inactive are those of the source. Rule for the calls: active = growth percent below 10; inactive = the rest.

The first assay deals with 786-0 renal. Kind of assay: NCI-60 one-dose screen, 48 h (100 = growth as untreated, 0 = no growth, -100 = all killed). The settings on record: 10 µM unless noted.
Take `O=C(NN1C(=O)/C(=C/C=C/c2ccc([N+](=O)[O-])o2)SC1=S)c1ccc([N+](=O)[O-])cc1`: the growth was -80.1% (active).

`O=C(Nc1ccc(-c2ccc3c(c2)NC(=O)/C3=C\c2ccc[nH]2)cc1)Nc1ccc(Cl)c(Cl)c1`: the growth was 35.9%. Same read-out and setting: the same measure for `O=C1Nc2ccc(F)cc2/C1=C/C(=O)c1cc2ccccc2oc1=O`: 112%; for `Cc1cnc2ccc(Oc3ccccc3-c3ccccc3)nn12`: 102%.

The subject of a further assay is COLO 205 colon. Described as above. Conditions: 10 µM unless noted.
Regarding `CCCn1c(NC(=O)c2cccc(C(N)=O)c2)nc2ccc(CN3CCCCC3)cc21`, the growth was 97.4%. Regarding `Fc1ccc(Nc2nnc(-c3c[nH]c4ccccc34)o2)cc1`, the growth is 127%. On the same count and under the same terms, the same measure for `CC1=C(C(=O)OC(C)C)C(c2ccc(O)cc2)NC(=O)N1` (configuration not stated): 114%; for `COc1ccc(NC(=O)Cn2c(/C=C/c3ccc([N+](=O)[O-])cc3)nc3ccccc3c2=O)cc1`: 85.3%.

For `O=C(c1ccc(O)cc1)C1[C@H](c2ccc(Cl)cc2)[C@@H](c2ccccc2)NC12C(=O)Nc1ccccc12` (some centres not stated), the growth was -82.9% (active). Still for that read-out and setting: the same measure for `O=c1ccc(Cn2c(C(F)(F)F)cc3c(Cl)ncnc32)c[nH]1`: 62.6%; for `O=C(CSc1nc2c(c(=O)[nH]1)CCCC2)Nc1ccccc1C(=O)O`: 124%; for `COc1ccc2[nH]c(O)c(N=Nc3nc(-c4ccc(C#N)cc4)cs3)c2c1`: 86%. On the same count and under the same terms, the same measure for `COc1ccc(-c2nc3ccc(-c4nnc(SCC(=O)Nc5ccc(/C(C)=N\O)cc5)o4)cc3[nH]2)cc1`: 107%; for `Cc1ccc(C2CC(c3ccc(NC(=O)Nc4ccccc4)cc3)=NN2c2ccc(S(C)(=O)=O)cc2)cc1` (configuration not stated): -43.4% (active). The same measure, in the same setting: the same measure for `CN1CCN(C(=O)Oc2cc3c(c4ccccc24)[C@H](CCl)CN3C(=O)c2cc3cc(OCCCN4CCC4)ccc3[nH]2)[C@H]2CSSC[C@H]21`: -81.5% (active); for `Cc1ccc(N=Nc2c(N)nn3c(-c4cc5ccccc5oc4=O)ccnc23)cc1`: 6.35% (active). In the case of `C[C@@H]1[C@H]2C[C@@H](C[C@H]1NCc1nc3ccccc3n1C1CCCCCC1)C2(C)C`, the growth is 58.7%. The same measure, in the same setting: the same measure for `Cc1ccc(C(=O)Nc2cc(-n3ccnc3)cc(C(F)(F)F)c2)cc1-n1cc(-c2cnc3cccnn23)nn1`: 42.2%; for `CCC(=O)c1c2c(c3ccc4c5ccccc5ccc4n13)C(=O)c1ccccc1C2=O`: 75.8%. Turning to `N#Cc1c(NC(=O)N2CCOCC2)n(-c2ccc(OC(F)(F)F)cc2)c2cc(F)ccc12`, the growth was 108%. Still for that read-out and setting: to `CC(=O)Nc1cccc(-n2c(COc3ccc(Br)cc3)nc3ccccc32)c1` belongs 108% and 124%; to `COc1ccc(-c2cc(C(=O)OCc3ccc(Br)cc3)nn2-c2ccc(S(C)(=O)=O)cc2)cc1OC`, 110%.

`Cc1nc(N)ncc1-c1ccc2ncnc(N3CCc4cc(F)c(Cl)cc43)c2c1`: the growth was 81.5%. Still for that read-out and setting: the same measure for `COc1ccc(C(=O)NNC(=O)CSc2nc3sc4c(c3c(=O)n2-c2ccc(Cl)cc2)CCCC4)cc1`: 118%; for `Cn1cc(-c2cc3nc(-c4cn(C)c5ncccc45)cc(N)n3n2)c2cc(F)ccc21`: 47.1%; for `COc1ccc2[nH]c(=O)c(CSc3ccccc3Nc3nccc(-c4ccc(C(F)(F)F)cc4)n3)cc2c1`: 27.8%. Same read-out and setting: to `N#CC1=C(c2cccs2)Nc2c(c(-c3ccccc3)nn2-c2ccccc2)C12C(=O)Nc1ccc(Br)cc12` (configuration not stated) belongs -83% (active); to `CCN1CCN(Cc2ccc(C(=O)Nc3cccc(Nc4ccc5c(OC)cccc5n4)c3)cc2C(F)(F)F)CC1`, -67.5% (active); to `O=C(Nc1ccc(S(=O)(=O)N2CCCCC2)cc1)C(Cl)Cl`, 120%. On to `O=[N+]([O-])c1cccc(-c2nnc3c(/C=C/c4ccc(F)cc4)nc4ccccc4n23)c1`, for which the growth is 126%.

For the molecule `COc1ccc(/C=C/C(=O)c2ccc(OC)c(S(N)(=O)=O)c2)c(C(F)(F)F)c1`, the growth was 4.9% (active).

As for `COc1ccc2[nH]cc(-c3cc4nc(-c5cn(C)c6ncc(Br)cc56)cc(N)n4n3)c2c1`, the growth was -75.5% (active). Still for that read-out and setting: to `N#CC1=C(c2cccs2)Nc2c(c(-c3ccccc3)nn2-c2ccccc2)C12C(=O)Nc1ccc(Cl)cc12` (configuration not stated) belongs -29.2% (active); to `Oc1ccc(F)c(Nc2nc(SCCN3CCOCC3)nc3c2cnn3CC(Cl)c2ccc(Br)cc2)c1` (configuration not stated), 94.6%; to `O=C(NNC(=S)NCCc1ccccc1)c1ccc(OCc2nc3ccc(Cl)cc3[nH]2)cc1`, 131%.

With `COc1c(B(O)O)cc(F)cc1-c1nc2c(F)cc3[nH]ncc3c2c2c1CCCC2`, the growth was -16% (active). On the same count and under the same terms, to `C[C@H]1[C@@H](CC(=O)N[C@@H](Cc2coc3ccccc23)B(O)O)O[C@@H]2OC3(C)CC[C@H]4[C@H](C)CC[C@@H]1[C@@]24O3` belongs 23%.

For the molecule `C#CCN(C)CCCOc1ccc(N(C)C(=O)c2cc(C(C)C)c(O)cc2O)cc1Cl`, the growth is 7.34% (active). As for `O=C(NN1C(=O)/C(=C/C=C/c2ccc([N+](=O)[O-])o2)SC1=S)c1ccc([N+](=O)[O-])cc1`, the growth was -94.1% (active). Still for that read-out and setting: to `O=C(Nc1ccc(-c2ccc3c(c2)NC(=O)/C3=C\c2ccc[nH]2)cc1)Nc1ccc(Cl)c(Cl)c1` belongs 58%; to `O=C1Nc2ccc(F)cc2/C1=C/C(=O)c1cc2ccccc2oc1=O`, 105%. The same measure, in the same setting: to `Cc1cnc2ccc(Oc3ccccc3-c3ccccc3)nn12` belongs 131%.
